These results are taken from PubChem BioAssay.

Structures are written as SMILES. The list shows a part of the results. Activity calls are given as the source filed them.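 The calls were made as follows, unless noted: active = dye signal at least 3 control SD above or below untreated wells in both duplicates, raw fluorescence within 3, either direction; inactive = the rest.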

Chain of Voltage-gated inwardly rectifying potassium channel KCNH2 (Homo sapiens) (Q12809 whole entry, looked up): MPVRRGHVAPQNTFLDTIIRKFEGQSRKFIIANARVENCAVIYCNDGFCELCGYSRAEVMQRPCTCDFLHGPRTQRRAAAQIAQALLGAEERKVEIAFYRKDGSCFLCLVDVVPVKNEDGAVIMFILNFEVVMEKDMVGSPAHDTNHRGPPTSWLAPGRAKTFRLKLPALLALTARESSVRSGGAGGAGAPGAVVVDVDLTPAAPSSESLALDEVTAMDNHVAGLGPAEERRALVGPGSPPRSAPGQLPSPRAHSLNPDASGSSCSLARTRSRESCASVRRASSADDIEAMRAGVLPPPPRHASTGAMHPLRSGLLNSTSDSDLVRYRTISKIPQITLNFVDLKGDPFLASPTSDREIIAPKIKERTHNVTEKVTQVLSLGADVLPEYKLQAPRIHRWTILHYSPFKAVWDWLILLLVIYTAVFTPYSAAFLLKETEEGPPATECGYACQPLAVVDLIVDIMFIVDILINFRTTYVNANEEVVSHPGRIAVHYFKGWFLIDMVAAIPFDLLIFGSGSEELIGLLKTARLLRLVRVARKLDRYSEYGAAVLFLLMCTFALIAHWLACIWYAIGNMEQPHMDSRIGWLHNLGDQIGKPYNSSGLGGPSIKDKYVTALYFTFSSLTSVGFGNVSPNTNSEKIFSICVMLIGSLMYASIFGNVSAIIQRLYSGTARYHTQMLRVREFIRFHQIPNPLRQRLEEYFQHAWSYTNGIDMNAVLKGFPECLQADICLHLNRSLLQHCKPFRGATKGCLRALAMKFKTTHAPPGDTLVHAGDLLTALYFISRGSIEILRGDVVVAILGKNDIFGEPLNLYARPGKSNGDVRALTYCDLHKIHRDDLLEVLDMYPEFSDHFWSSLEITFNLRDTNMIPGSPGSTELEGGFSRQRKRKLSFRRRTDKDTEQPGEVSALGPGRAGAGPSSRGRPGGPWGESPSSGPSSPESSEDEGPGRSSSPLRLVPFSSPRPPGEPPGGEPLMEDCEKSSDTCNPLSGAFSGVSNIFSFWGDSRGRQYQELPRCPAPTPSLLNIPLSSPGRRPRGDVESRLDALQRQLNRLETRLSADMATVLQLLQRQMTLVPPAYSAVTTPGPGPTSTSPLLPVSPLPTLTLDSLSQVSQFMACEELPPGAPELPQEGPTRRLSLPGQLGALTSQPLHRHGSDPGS

Test system in the first assay: not listed separately
Nature of the assay: parental HEK293 cell activity, no Kir2.1 – FluxOR thallium flux, duplicate, single concentration, counter-screen for Kir2.1 inhibitor project, confirmation (AID 2105).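 As to FluxOR signal as % of negative control (100 = no effect): percent is based on the flux ratio of peak minus minimum fluorescence over baseline F0.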 Particulars: parental HEK293 cells, FluxOR thallium flux fluorescence, at 10 µM; 0% = unstimulated blank wells.
On to `CN(c1ccccc1)S(=O)(=O)c1ccc(Cl)c(C(=O)OCC(=O)NCc2ccco2)c1`, for which the result was inactive.

Turning to `Cc1cccc(NC(=O)c2nc(S(=O)(=O)Cc3ccccc3)ncc2Cl)c1`, the outcome was inactive.

As to `Cc1nnc(SCc2ccc(C(=O)c3ccc(Cl)cc3)o2)n1-c1ccccc1`, the outcome was inactive.

With `C/C=C(/C)C(=O)OC1Cc2c(ccc3ccc(=O)oc23)OC1(C)C` (stereo unspecified), the result was inactive.

Take `O=C(/C=C/Sc1ncn[nH]1)c1ccc(Cl)cc1`: the result was inactive.

Regarding `CC1=NN(C(=O)c2ccc(Br)cc2)C(O)(c2ccccc2)C1` (stereo unspecified), the FluxOR signal as % of negative control (100 = no effect) was 73.5% (active).

On to `CN1CCN(CCCCOc2ccccc2-c2ccccc2)CC1`, for which the outcome was inactive.

For the compound `Cc1ccc(C(=O)Nc2nnc(C3=COCCO3)o2)cc1C`, the result was inactive.

Regarding `COc1ccc(-c2n[nH]c(C)c2-c2ccccc2OC)c(O)c1`, the result was inactive.

Regarding `Clc1cccc(Cl)c1OCCOCCNCc1ccccc1`, the outcome was inactive.

With `CCCc1nc2sc3c(c2c(=O)n1NC(=O)CCCl)CCCC3`, the outcome was inactive.

In the case of `CCOC(=O)NC(C(F)(F)F)(C(F)(F)F)P(=O)(c1ccccc1)c1ccccc1`, the outcome was inactive.

Take `CCc1ccccc1NC(=O)[C@@H]1CCC(=O)N1C1OC(=O)c2c1ccc(OC)c2OC` (stereo partly specified): the result was inactive.

Regarding `CC1COc2ccccc2N1S(=O)(=O)c1ccccc1` (stereo unspecified), the result was inactive.

In the case of `O=C(NCCc1c[nH]c2ccccc12)C1CCN(Cc2ccc(Br)cc2)CC1`, the result was inactive.

As to `O=C(Cc1c[nH]c2ccccc12)OCCOC(=O)Cc1c[nH]c2ccccc12`, the outcome was inactive.

For the compound `CCCc1cc(=O)[nH]c(SCC(=O)c2cc(C)n(CCC)c2C)n1`, the result was inactive.

Turning to `COCCNC(=O)COc1ccc(N(C)S(=O)(=O)c2ccc3ccccc3c2)cc1`, the outcome was inactive.

For `O=C(CCCN1CCc2[nH]c3ccc(F)cc3c2C1)c1ccc(F)cc1`, the outcome was inactive.

Turning to `O=C(Nc1cccc(-c2cscn2)c1)C1CCN(Cc2ccsc2)CC1`, the result was inactive.

`CC1(C)NC(=O)N(CCCCSc2ccc(Cl)cc2)C1=O`: the result was inactive.

For the compound `CC(C)(C)c1cc2cccnc2n1Cc1cccc(F)c1`, the result was inactive.

For the compound `CC(NCc1ccccc1OC1CCCC1)c1ccccc1` (stereo unspecified), the outcome was inactive.

As for `CC1(c2ccccc2Cl)NC(=O)N(CC(=O)NC(=O)NCc2ccco2)C1=O` (stereo unspecified), the outcome was inactive.

Consider `Cc1cc(C)nc(SCc2nnc(SCC(=O)OC3CCCCC3)o2)n1`, for which the outcome was inactive.

With `COc1ccc(C(=O)Nc2ncc3c(n2)-c2ccccc2CC3)cc1`, the result was inactive.

Regarding `CC(C)(c1ccccc1)c1ccc(OCCN)cc1`, the result was inactive.

Turning to `CCCn1c(C2CCCN2c2nc(-c3ccc(C)cc3)cs2)nc2cc(Cl)c(N3CCCCC3)cc21` (stereo unspecified), the outcome was inactive.

As to `Cc1ccc(Nc2c3c(nc4ccccc24)CCC3)cc1`, the outcome was inactive.

As to `COc1ccc(C(O)(C2CCCCC2)C(CN2CCCC2)c2ccccc2)cc1` (stereo unspecified), the result was inactive.

For the compound `COc1cccc(CN(C)CC2CCCN(CCc3ccc(Cl)cc3)C2)c1OC` (stereo unspecified), the result was inactive.

Turning to `Cc1ccc(S(=O)(=O)N2CCN(C(=O)COC(=O)c3c(C)cc(C)cc3C)CC2)c(C)c1`, the result was inactive.

For `Cc1cc2cc3c(cc2nc1SCC(=O)Nc1c(C)cccc1C)CCC3`, the outcome was inactive.

Turning to `Cc1ccccc1C(=O)NCCN=C1NS(=O)(=O)c2ccccc21`, the outcome was inactive.

As to `CC(C)(c1ccccc1)c1ccc(OCCN2CCCC2)cc1`, the result was inactive.

For `O=C(NCc1ccc2c(c1)OCO2)C12CC3CC(CC(C3)C1)C2`, the result was inactive.

As for `S=C(Nc1ccc(Br)cc1)NC1CCN(Cc2ccccc2)CC1`, the result was inactive.

On to `CC(C)Cc1nnc(NC(=O)CCc2ccccc2)s1`, for which the result was inactive.

With `C=CCc1cc(S(=O)(=O)c2ccc(O)c(CC=C)c2)ccc1O`, the result was inactive.

Another assay has as its target Voltage-gated inwardly rectifying potassium channel KCNH2 (Homo sapiens) (UniProt Q12809). Briefly: hERG block by Kir2.1 inhibitor candidates – cell-based, thallium flux, counter-screen for Kir2.1 inhibitor project (AID 2236; call rule not given here;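 also: host cells are CHO cells stably expressing hERG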). Particulars: hERG-expressing cells, at 10 µM; stronger effect = higher value.
With `Cc1nnc(SCc2ccc(C(=O)c3ccc(Cl)cc3)o2)n1-c1ccccc1`, the result was inactive.

Turning to `C/C=C(/C)C(=O)OC1Cc2c(ccc3ccc(=O)oc23)OC1(C)C` (stereo unspecified), the call was inactive.

For the compound `CN1CCN(CCCCOc2ccccc2-c2ccccc2)CC1`, the call was inactive.

Consider `Clc1cccc(Cl)c1OCCOCCNCc1ccccc1`, for which the outcome was inactive.

Take `O=C(NCCc1c[nH]c2ccccc12)C1CCN(Cc2ccc(Br)cc2)CC1`: the inhibition was 61% (active).

Take `CCCc1cc(=O)[nH]c(SCC(=O)c2cc(C)n(CCC)c2C)n1`: the outcome was inactive.

With `O=C(CCCN1CCc2[nH]c3ccc(F)cc3c2C1)c1ccc(F)cc1`, the inhibition is 69% (active).

As for `O=C(Nc1cccc(-c2cscn2)c1)C1CCN(Cc2ccsc2)CC1`, the inhibition is 51% (active).

Regarding `CC1(C)NC(=O)N(CCCCSc2ccc(Cl)cc2)C1=O`, the result was inactive.

For `CC(NCc1ccccc1OC1CCCC1)c1ccccc1` (stereo unspecified), the compound was called inactive.

As for `Cc1cc(C)nc(SCc2nnc(SCC(=O)OC3CCCCC3)o2)n1`, the result was inactive.

On to `CC(C)(c1ccccc1)c1ccc(OCCN)cc1`, for which the compound was called inactive.

As for `Cc1ccc(Nc2c3c(nc4ccccc24)CCC3)cc1`, the inhibition is 61% (active).

Turning to `COc1ccc(C(O)(C2CCCCC2)C(CN2CCCC2)c2ccccc2)cc1` (stereo unspecified), the compound was classed as inactive.

On to `Cc1ccccc1C(=O)NCCN=C1NS(=O)(=O)c2ccccc21`, for which the outcome was inactive.

As for `S=C(Nc1ccc(Br)cc1)NC1CCN(Cc2ccccc2)CC1`, the inhibition was 49% (active).

In the case of `C=CCc1cc(S(=O)(=O)c2ccc(O)c(CC=C)c2)ccc1O`, the result was inactive.
